High-throughput results deposited in PubChem BioAssay by Broad Institute.
Tg IFNy HTS = T. gondii growth inhibition with IFN-gamma, primary screen, cell-based; Toxoplasma gondii growth in IFN-gamma-treated host cells; active compounds read low; activity change, negative = inhibition, % (no concentration beside the values); 3.8% of 69,000 active; in the data active = activity change below about -70%, passing the limit was not always enough;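 note: host cells are HeLa cells infected with Toxoplasma gondii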
* marks the source's active call; other numbers are inactive results; ! = not confirmed by another sample. This excerpt belongs to a sample that is enriched for hits.

SMILES	Tg IFNy HTS
C=CCN(C(=O)Cn1nnc2ccccc21)C(C(=O)NCCOC)c1cccs1 (centres undefined)	-1
COC(=O)[C@H]1[C@H]2C[C@@H]3c4[nH]c5ccccc5c4CCN3C[C@H]2C[C@@H](OC(=O)c2cc(OC)c(OC)c(OC)c2)[C@@H]1OC	-13
Cc1ccc(-c2nnc(-c3nc(NCc4ccc(F)cc4)c4ccccc4n3)o2)cc1	15
Cc1oncc1C(=O)Nc1ccc(C(F)(F)F)cc1	108
Cc1c(-c2ccnc3cc(C(=O)NC(C)COc4ccc(Cl)cc4)nn23)cnn1C (centres undefined)	-51
CC(C)n1cnc2c(NCC3CC3)nc(C3CCN(C(=O)c4cccc(F)c4F)CC3)cc21	-39
COc1ccc2c3c([nH]c2c1)[C@@H](CO)N(C(=O)c1ccc(F)cc1)CC31CCN(C(=O)NC(C)C)CC1	-58
COc1ccccc1N1CCN(S(=O)(=O)c2ccc3[nH]c(=O)ccc3c2)CC1	-19
C[C@@H](Oc1ccc2[nH]nc(/C=C/c3cnn(CCO)c3)c2c1)c1c(Cl)cncc1Cl	-75*
CN1CC(=O)N(c2ccsc2)CC12CCN(C(=O)Nc1ccccc1F)C2 (centres undefined)	-101*
COc1cccc(NC(=O)c2nc(Nc3ccccc3)c3ccccc3n2)c1	-76*
COc1ccccc1OC1CCN(Cc2nc(-c3ccc(SC)cc3)oc2C)CC1	-25
O=C(Nc1ccc2ccccc2n1)c1ccc(Cl)cc1	305
COCC1CN(C(=O)[C@H]2CCCO2)Cc2nnn(CC3CC3)c21 (some centres undefined)	3
Cc1nc(C2CCCNC2)cc(N2CCc3[nH]nc(C(C)C)c3C2)n1 (centres undefined)	-5
C[C@]12CCC3c4ccc(O)cc4CCC3C1CC[C@@H]2O (some centres undefined)	-74*
Cc1ccccc1C(=O)O/N=C1\C(=O)c2ccccc2-c2ccccc21	-86*
C#C[C@]1(O)CCC2C3CCc4cc(OC5CCCC5)ccc4C3CC[C@@]21C (some centres undefined)	-6
COc1ccc(-c2nc(C(=O)N3CCN(C)CC3)sc2-c2ccc(OC)cc2)cc1	-14
N#Cc1cnc(SCc2cc(=O)[nH]c3ccccc23)nc1N	-101*
O=C(c1cc2n(n1)CCN(C(=O)c1ccc(CO)o1)C2)N1CCCC1	1
Cn1ncc2c(Sc3ccc(Cl)cc3)ncnc21	-66
CC(=O)Nc1ccc(C23CC4CC(CC(C4)C2)C3)c(C)c1	-57
C=CCSc1ncnc2c1sc1nc(C)cc(C)c12	99
Cc1ccc(-c2nc(CN3CCN(C(=O)NC4CCCCC4)CC3)c(C)o2)cc1	-2
SMILES	Tg IFNy HTS
COc1ccc2c(c1)CC(NCC1CCN(C(=O)C(C)C)CC1)CC2 (centres undefined)	-2
CS(=O)(=O)CCNCc1ccc(-c2ccc3ncnc(Nc4ccc(OCc5cccc(F)c5)c(Cl)c4)c3c2)o1	-81*
Cc1nonc1OCCNC(=O)c1ccc(C(C)N2CCCCC2)o1 (centres undefined)	79
Cc1ccc(CN2C[C@@H](C(=O)Nc3cccnc3)C[C@@H]3OCC[C@@H]32)o1	-6
CCN(CC)CCCC(C)Nc1c2ccc(Cl)cc2nc2ccc(OC)cc12 (centres undefined)	-72*!
O=C(Cn1ncc2c(N3CCCCCC3)ncnc21)Nc1ccc(F)cc1	-3
COc1ccc(-c2cc(N)nc(N)n2)cc1	16
COc1ccc(-c2nc(N3CCN(c4cc(C)ccc4C)CC3)c3ccccc3n2)cc1	14
Oc1ccc(Cl)cc1C1=NC2(CCNCC2)NC(c2ccccc2O)C1 (centres undefined)	-102*
CSCC1CN(/N=C/c2ccc([N+](=O)[O-])o2)C(=O)O1 (centres undefined)	14
C/C=C/c1ccc([C@H]2[C@@H](CO)N(Cc3cncnc3)C23CN(C(=O)COC)C3)cc1	-58
CN(C)CC1CN(S(=O)(=O)C2CC2)Cc2nccn2C1 (centres undefined)	-38
COc1ccc(-c2ccc(NC(=O)c3cccnc3)c(C)c2)c(OC)c1OC	-23
Nc1ccc(N)c(C(=O)O)c1	-18
COc1cccc(-c2nc3c(s2)CN(S(=O)(=O)c2cc(C)cc(C)c2)CC3)c1	-85*
CCCNC(=O)c1ccc(-c2nc(CN3CCN(c4ccccc4)CC3)c(C)o2)cc1	60
CCOCc1cnc2n1CCN(S(=O)(=O)c1cn(C)cn1)C2C (centres undefined)	2
Cc1c(-c2cc(C(=O)NC(C)CCCc3ccccc3)no2)cnn1C (centres undefined)	-23
CO[C@@H](CN(C)Cc1cc(F)ccc1F)[C@@H](C)CN(C(=O)Nc1ccc(C(F)(F)F)cc1)[C@H](C)CO	-48
COC(=O)c1c(NCc2ccccc2OC)c2cccc(Cl)c2[nH]c1=O	-4
O=C(O)c1cc(-c2ccc3c(c2)OCO3)nc2ccc(Br)cc12	8
Cc1nc(-c2ccc(Cl)cc2)sc1CCNC(=O)COc1ccccc1F	17
O=c1n(Cn2nnc3ccccc32)nc(C(F)(F)F)c2cccn12	70
Cc1cccc(S(=O)(=O)N2C[C@@H](O)COC[C@H]3O[C@H](CC(=O)Nc4ccccc4)CC[C@@H]32)c1	-36
COc1ccc(C=O)c(OC)c1	10
SMILES	Tg IFNy HTS
Cc1onc(-c2ccccc2Cl)c1C(=O)Nc1sc2c(c1C#N)CCC2	42
COc1ccc(CN2C(=O)N(C)C3(CCN(Cc4nc(-c5ccccc5)cs4)CC3)C2=O)cc1	-25
CCN(Cc1cnc(-c2cccc3ccccc23)nc1)C1CCS(=O)(=O)C1 (centres undefined)	7
CN(Cc1cccc(C(=O)Nc2nn(C)c3ccccc23)c1)Cc1cnccn1	-5
CCCCn1c(=O)cc(O)c2ccccc21	-3
CC(C)Cc1ccc(S(=O)(=O)N2CCC3(CC2)NCCN=C3NCc2cccc(F)c2)cc1	-52
CC(C)NC(=O)N1CC[C@@H]2[C@@H](CO)N(C)c3ccc(-c4ccc(F)cc4)cc3[C@@H]21	-79*
CCOc1cc(CCC(=O)N2CCCc3c(Cl)cc(Cl)c(O)c32)on1	-87*
CCn1c(-c2cc(NC(=O)c3ccncc3)n[nH]2)cc2ccc(OC)cc21	-92*
CC1(C)C(=O)NC2=C1C(=O)C(=O)c1ccccc12	-82*
O=C(O)Cn1cnc2ccccc2c1=O	0
CS(=O)c1ccc(-c2nc(-c3ccc(F)cc3)c(-c3ccncc3)[nH]2)cc1 (centres undefined)	-90*
CCCCc1nc(Cl)c(CN2CCN(C)C(C(=O)O)C2)[nH]1 (centres undefined)	-49
CCOC(=O)c1c(NC(=O)CSc2nc(C)cc(C)n2)sc2c1CCC2	-44
Cc1cncc(C(=O)N2CCc3c(CN4CCCC4)nn(C)c3C2)c1	-2
O=C1c2ccccc2S(=O)(=O)N1Cc1ccc2nonc2c1	-13
S=C(NCc1ccccc1)Nc1ccc(Br)cc1	66
O=C(NCCc1csc(-c2ccc(Cl)cc2)n1)C(=O)Nc1ccc(F)cc1	48
COc1ccc2[nH]c3c(c2c1)CCN(C(=O)c1ccc(C)cc1)C31C(=O)Nc2ccccc21 (centres undefined)	-97*
O=C(N1CCC(n2cnc3cccnc32)CC1)N1c2ccccc2Sc2ccccc21	-11
COc1ccc2ncc3c(c2c1)-c1cc(Cl)ccc1OC3	255
COCCCNC(=O)Cn1nnc(-c2ccc(NC(=O)c3cccnc3)cc2)n1	-6
COc1ccc(C(=O)O/N=C2\CCSc3ccc(F)cc32)cc1	80
Cc1cc(C)nc(C2CCN(C(=O)CC3CCCCC3)C2)n1 (centres undefined)	-9
Cc1nc(C(C)N(C)Cc2cnc(N3CCCC3)nc2)c(C)s1 (centres undefined)	1
COC[C@H]1CCC2C(CCN2C(=O)c2ccc3[nH]ccc3c2)O1 (some centres undefined)	-45
